Bioassay records as filed in PubChem.
sEH act: soluble epoxide hydrolase (human) activation | purified human sEH enzymatic activity, activator screen | activation, % at 2 µM | actives 0.04% (n = 91,000); in the data active means activation above about 37%
Target sequence (P34913 whole entry, looked up): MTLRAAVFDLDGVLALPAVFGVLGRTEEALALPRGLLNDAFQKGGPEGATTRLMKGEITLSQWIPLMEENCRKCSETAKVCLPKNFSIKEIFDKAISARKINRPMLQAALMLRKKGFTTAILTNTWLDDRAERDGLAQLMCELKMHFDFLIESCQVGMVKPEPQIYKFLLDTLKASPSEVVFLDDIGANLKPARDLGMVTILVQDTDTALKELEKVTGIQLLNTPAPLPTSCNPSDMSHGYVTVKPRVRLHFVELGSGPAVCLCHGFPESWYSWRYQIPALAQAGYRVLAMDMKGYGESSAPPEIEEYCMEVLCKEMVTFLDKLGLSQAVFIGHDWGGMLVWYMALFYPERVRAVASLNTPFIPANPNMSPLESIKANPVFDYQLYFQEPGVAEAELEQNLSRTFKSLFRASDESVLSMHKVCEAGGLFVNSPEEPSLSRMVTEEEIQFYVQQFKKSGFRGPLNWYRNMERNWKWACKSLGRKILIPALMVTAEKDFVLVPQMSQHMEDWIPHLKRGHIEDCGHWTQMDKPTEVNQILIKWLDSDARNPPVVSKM
PostGolgi ctrl: growth of the yeast control strain, post-Golgi counter-screen | efflux-deficient yeast background strain, growth absorbance A615, 16 h | inhibition, % at 10 µM | actives 5% (n = 98,000)
sEH inh: blocks human soluble epoxide hydrolase activity. recombinant human sEH enzymatic activity assay. inhibition, % at 2 µM. actives 0.34% (n = 91,000). AID 707; in the data active means inhibition above about 80%
PostGolgi yeast: growth inhibition of a yeast mutant, post-Golgi transport screen | post-Golgi transport phenotypic cell assay | inhibition, % at 10 µM | actives 0.9% (n = 98,000) | AID 739;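 further: yeast cells grown in 1536-well plates; yeast grown about 18 h at 30C before absorbance read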
Cav32 inh: human Cav3.2 channel inhibition, primary screen. O95180. Cav3.2-expressing cells, Fluo-4 calcium fluorescence FDSS; stronger effect = lower value. B-score at 10 µM. AID 449739. actives 4% (n = 100,000);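 active means single-dose well whose peak fluorescence ratio is a statistical outlier from its plate by either plate-standardised score or position-corrected B-score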
A number is an active result; ! = not confirmed by another sample. This is a sample that favours compounds with a hit; in the whole collection about 7.8% have one here. Unless noted, no stated cut-off is given here; in the data, active means inhibition above about 30%; inactive means the rest.

`Cc1nn(Cc2ccc(Cl)cc2Cl)c(C)c1NC(=O)c1sc2ccccc2c1Cl` gave sEH act inactive, PostGolgi ctrl inactive, sEH inh inactive, PostGolgi yeast inactive and Cav32 inh inactive.
CCN(CCNC(=O)Nc1ccc(Cl)cc1)c1ccccc1 was read as sEH act inactive, PostGolgi ctrl inactive, sEH inh 85.6, PostGolgi yeast inactive and Cav32 inh inactive.
O=C(NC(NC(=S)Nc1ccccc1)C(Cl)(Cl)Cl)c1cccc(Cl)c1 (stereo not given) was read as sEH act inactive, PostGolgi ctrl inactive, sEH inh inactive, PostGolgi yeast inactive and Cav32 inh inactive.
For Cc1ccc(S(=O)(=O)Nc2ccc3nc(-c4cccn4C)[nH]c3c2)cc1 the results were sEH act inactive, PostGolgi ctrl inactive, sEH inh inactive, PostGolgi yeast inactive and Cav32 inh -5.7.
For CCNC(=S)N(Cc1ccc2c(c1)OCO2)C1CC(=O)N(c2ccc(F)cc2)C1=O (stereo not given) the results were sEH act inactive, PostGolgi ctrl inactive, sEH inh inactive, PostGolgi yeast inactive and Cav32 inh -7.1.
Cc1ccc(C)c(NC(=O)c2nnn(Cc3ccccc3C)c2N)c1 was read as sEH act inactive, PostGolgi ctrl 33.5, sEH inh inactive, PostGolgi yeast inactive and Cav32 inh inactive.
`O=C(Oc1cccc(NC(=O)c2ccco2)c1)c1ccc(Br)c(S(=O)(=O)N2CCCCC2)c1` gave sEH act inactive, PostGolgi ctrl inactive, sEH inh inactive, PostGolgi yeast inactive and Cav32 inh inactive.
For CCCc1cc(=O)[nH]c(/N=C(\N)Nc2ccccc2)n1 the results were sEH act inactive, PostGolgi ctrl inactive, sEH inh inactive, PostGolgi yeast inactive and Cav32 inh inactive.
O=S(=O)(NCCOCC(F)(F)C(F)F)c1ccc2oc3ccccc3c2c1 was read as sEH act inactive, PostGolgi ctrl 41.1, sEH inh inactive, PostGolgi yeast inactive and Cav32 inh -4.59.
Screening Cc1cc2nc(-c3ccc(SCC(=O)N4CCc5ccccc54)nc3)[nH]c2cc1C returned sEH act inactive, PostGolgi ctrl inactive, sEH inh 84.8, PostGolgi yeast inactive and Cav32 inh inactive.
`Cn1cnnc1SCCn1c(N2CCCCC2)nc2c1c(=O)[nH]c(=O)n2C` gave sEH act inactive, PostGolgi ctrl inactive, sEH inh inactive, PostGolgi yeast inactive and Cav32 inh inactive.
Screening O=S(=O)(NCCSCc1c(Cl)cccc1Cl)c1ccc2c(c1)OCCO2 returned sEH act inactive, PostGolgi ctrl inactive, sEH inh inactive, PostGolgi yeast inactive and Cav32 inh inactive.
For CCOc1ccccc1C(=O)N1c2ccccc2Sc2ccccc21 the results were sEH act inactive, PostGolgi ctrl 42, sEH inh inactive, PostGolgi yeast inactive and Cav32 inh -5.6.
Screening CCN(CC)c1ccc(-c2nc3cnccn3c2NC2CCCC2)cc1 returned sEH act inactive, PostGolgi ctrl 35.0, sEH inh inactive, PostGolgi yeast inactive and Cav32 inh -6.24.
Screening CCOC(=O)C1CCCN(CC(=O)Nc2c(C(=O)OC)[nH]c3ccc(Cl)cc23)C1 (stereo not given) returned sEH act inactive, PostGolgi ctrl 39, sEH inh inactive, PostGolgi yeast inactive and Cav32 inh inactive.
Screening O=C(Nc1ccc(NC(=O)c2ccc(S(=O)(=O)c3ccccc3)cc2)cc1)c1ccccc1 returned sEH act inactive, PostGolgi ctrl inactive, sEH inh inactive and PostGolgi yeast inactive.
Screening CCOC(=O)C1=C(C)Nc2nc(=S)[nH]n2C1c1ccc(Cl)cc1 (stereo not given) returned sEH act inactive, PostGolgi ctrl 30.9, sEH inh inactive, PostGolgi yeast inactive and Cav32 inh inactive.
For Cc1ccc(NC(=S)NC(NC(=O)c2ccco2)C(Cl)(Cl)Cl)cc1 (stereo not given) the results were sEH act inactive, PostGolgi ctrl inactive, sEH inh inactive, PostGolgi yeast inactive and Cav32 inh inactive.
CCC(=O)N/C(=N\OCc1ccc(F)cc1)c1nonc1NC(=O)CC was read as sEH act inactive, PostGolgi ctrl inactive, sEH inh inactive, PostGolgi yeast inactive and Cav32 inh inactive.
Screening CCOC(=O)N1CCC(NC(=O)c2cc(S(=O)(=O)N(CC)CC)ccc2F)CC1 returned sEH act inactive, PostGolgi ctrl inactive, sEH inh inactive, PostGolgi yeast inactive and Cav32 inh inactive.
c1ccc(CN(CC2=NCCN2)c2ccccc2)cc1 was read as Cav32 inh -2.79!.
`Cc1ccc(C(=O)N2CCC3(CC2)Oc2ccc(F)cc2C(=O)C32CC(c3cccnc3)=NO2)s1` (stereo not given) gave Cav32 inh inactive.
`Cc1n[nH]c(C)c1S(=O)(=O)N1CCN(C(=O)c2ccco2)CC1` gave PostGolgi ctrl inactive, PostGolgi yeast inactive and Cav32 inh inactive.
`O=C(Nc1ccccc1)c1nnsc1S(=O)c1ccc(Cl)cc1` (stereo not given) gave sEH act inactive, PostGolgi ctrl 102, sEH inh inactive, PostGolgi yeast 105 and Cav32 inh inactive.
`CC1S/C(=C(\C#N)C(N)=O)N(c2ccc(F)cc2)C1=O` (stereo not given) gave sEH act inactive, PostGolgi ctrl inactive, sEH inh inactive, PostGolgi yeast inactive and Cav32 inh inactive.
For O=C(C1=C[C@@H](C2CCCCC2)C[C@@H](OCCCCO)O1)N1CCOCC1 the results were Cav32 inh inactive.
For COC(=O)c1c(NC(=O)CN2CCC(C)CC2)c2c(C)cccc2n1C the results were sEH act inactive, PostGolgi ctrl inactive, sEH inh inactive, PostGolgi yeast inactive and Cav32 inh inactive.
Cc1ccc(Cl)cc1N1CCN(S(=O)(=O)c2ccc3c(c2)OCCO3)CC1 was read as sEH act inactive, PostGolgi ctrl inactive, sEH inh inactive, PostGolgi yeast inactive and Cav32 inh -5.2.
Cn1c(C(C#N)C(=O)c2sc3ccccc3c2Cl)nc2ccccc21 (stereo not given) was read as sEH act inactive, PostGolgi ctrl 79, sEH inh inactive, PostGolgi yeast inactive and Cav32 inh inactive.
`O=C(Cc1cccc2ccccc12)NNC(=O)Nc1cccc(Cl)c1` gave sEH act inactive, PostGolgi ctrl inactive, sEH inh inactive, PostGolgi yeast inactive and Cav32 inh -7.9.
For Cc1ccc(-n2c3c(cc(C(=O)O)c2=O)C(=O)CC(C)(C)C3)cc1 the results were sEH act inactive, PostGolgi ctrl inactive, sEH inh inactive, PostGolgi yeast inactive and Cav32 inh inactive.
`Cc1cc(OCC(F)(F)C(F)(F)C(F)(F)C(F)(F)C(F)(F)C(F)F)nc(N)n1` gave sEH act inactive, PostGolgi ctrl inactive, sEH inh inactive, PostGolgi yeast 37 and Cav32 inh inactive.
For N#CCCN1CCN(C(=S)c2ccc(-c3cccc(Cl)c3)o2)CC1 the results were PostGolgi ctrl inactive, PostGolgi yeast inactive and Cav32 inh inactive.
`O=C(CSc1nnnn1-c1ccc(Cl)cc1)N1CCc2ccccc2C1` gave sEH act inactive, PostGolgi ctrl 38, sEH inh inactive, PostGolgi yeast inactive and Cav32 inh inactive.
